Compound activity from PubChem BioAssay.
KAT2A inh = qHTS Assay for Inhibitors of GCN5L2. Histone acetyltransferase KAT2A (Homo sapiens), Q92830. GCN5L2 HAT assay, ThioGlo1 CoA-SH fluorescence. Potency, µM (doses to about 58.9 µM), for the others: top-dose activity change, negative = inhibition, hits mostly inhibitors. 390,000 compounds, 0.21% hits. AID 504327, 2011
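Free CoA generated was detected with ThioGlo1 (50uM) fluorescence at Ex340nm/Em540nm, read immediately and after 20 min at room temperature. Enzyme, 20 nM in HEPES pH 7.5 buffer, saw compounds 15 min before adding 75uM H3(1-25) peptide and 70uM acetyl-CoA.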
VDR inh = Inhibitors of the vitamin D receptor (VDR): qHTS. 400,000 compounds, 0.93% hits. Vitamin D3 receptor (Homo sapiens), P11473. Potency, µM, without a hit: max response, negative = inhibition, usual class: inhibitors. VDR-SRC2-3 peptide fluorescence polarization, 2 h
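Fluorescence polarization assay measuring small-molecule disruption of VDR binding to the coregulator peptide SRC2-3. Compounds were pin-transferred (23 nl) into the reagent mix and incubated 2 h at room temperature before reading.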
TDP1 block = qHTS Assay for Inhibitors of Tyrosyl-DNA Phosphodiesterase (TDP1). Tyrosyl-DNA phosphodiesterase 1 (Homo sapiens), Q9NUW8. recombinant TDP1, AlphaScreen DNA substrate cleavage. Potency, µM (top dose mostly 130 µM), without a hit: top-dose activity change, negative = inhibition, usual class: inhibitors. 350,000 compounds, 0.28% hits. AID 485290, 2010; further: nearly all actives have a fitted effect of over 40% in size
Target sequence (Q9NUW8 whole entry, looked up): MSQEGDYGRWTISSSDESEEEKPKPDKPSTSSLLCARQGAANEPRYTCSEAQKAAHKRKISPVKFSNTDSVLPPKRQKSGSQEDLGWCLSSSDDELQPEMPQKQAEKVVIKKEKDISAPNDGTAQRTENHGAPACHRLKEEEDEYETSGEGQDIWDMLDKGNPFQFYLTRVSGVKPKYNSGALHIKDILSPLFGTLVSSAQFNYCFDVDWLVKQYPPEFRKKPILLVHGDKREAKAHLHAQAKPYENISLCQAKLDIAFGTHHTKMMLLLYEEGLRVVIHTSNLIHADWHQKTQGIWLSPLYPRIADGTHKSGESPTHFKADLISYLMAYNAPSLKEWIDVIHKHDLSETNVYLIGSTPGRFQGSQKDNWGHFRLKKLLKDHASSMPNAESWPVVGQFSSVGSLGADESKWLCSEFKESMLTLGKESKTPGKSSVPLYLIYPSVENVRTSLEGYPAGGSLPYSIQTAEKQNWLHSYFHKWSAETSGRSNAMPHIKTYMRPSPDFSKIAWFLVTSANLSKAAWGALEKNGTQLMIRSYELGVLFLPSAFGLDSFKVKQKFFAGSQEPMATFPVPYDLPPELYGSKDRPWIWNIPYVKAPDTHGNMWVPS
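Signal: AlphaScreen proximity between streptavidin donor and anti-FITC acceptor beads on intact substrate. Reaction: Tdp1 1 nM, substrate 15 nM final, 5 min RT after 15 min compound preincubation.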
PLK1 PBD block = qHTS for Inhibitors of PLK1-PDB (polo-like kinase 1 - polo-box domain): Primary Screen. 360,000 compounds, 2.8% hits. Serine/threonine-protein kinase PLK1 (Homo sapiens), P53350. Potency, µM, for inactives: max response, negative = inhibition, actives largely listed as inhibitors. Plk1 PBD binding of FITC phosphopeptide, fluorescence polarization; further: series mostly up to about 57 µM; nearly all actives have a fitted effect of over 65% in size
TDP1 cell CPT = qHTS for Inhibitors of human tyrosyl-DNA phosphodiesterase 1 (TDP1): qHTS in cells in presence of CPT. Potency, µM (titrated, usually from 46.2 µM), for inactives: top-dose activity change, negative = growth inhibition, actives largely listed as inhibitors. chicken DT40 Tdp1-/-;hTDP1 cells + 20 nM CPT, ATP luminescence, 48 h. 420,000 compounds, 12% hits. AID 686979, 2013; further: nearly all actives have a fitted effect of over 55% in size
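Cell growth measured by CellTiter-Glo luminescence after a minimum 48 h, 37 C compound exposure with 20 nM CPT in Tdp1-knockout DT40 cells stably expressing hTDP1, seeded 400/well; qHTS titration format.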
TDP1 cell noCPT = qHTS for Inhibitors of human tyrosyl-DNA phosphodiesterase 1 (TDP1): qHTS in cells in absence of CPT; DT40 Tdp1-/- hTDP1 cells, no CPT, ATP luminescence, 48 h; Potency, µM (top dose mostly 46.2 µM), without a hit: top-dose activity change, negative = growth inhibition, most hits filed as inhibitors; 420,000 compounds, 15% hits; further: nearly all actives have a fitted effect of over 55% in size
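Cells were dispensed at 400 per well, compounds added by pin tool, plates incubated ≥48 hr at 37 °C, then CellTiter-Glo added for 30 min at room temperature before luminescence reading. Line: DT40 Tdp1-/- complemented with hTDP1; camptothecin omitted.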
* hit, by the source's call; ? = inconclusive; · = no result shown; [ ] = another dose, or the depositor's remark. This is a sample that favours compounds with a hit; in the whole collection about 18% have one here. The call rests on the fitted dose curve; in most records, active means well fitted curve in the direction sought with a large enough effect; inconclusive means small, poorly fitted or top-dose-only effect, or another doubt; inactive means no such curve, though single readings can be large; an effect the other way counts as inactive or inconclusive. On the % scale 0 is the no-effect control and ±100 the full control effect; potency means the concentration at half of the fitted maximal effect.

SMILES | KAT2A inh | VDR inh | TDP1 block | PLK1 PBD block | TDP1 cell CPT | TDP1 cell noCPT
O=C(O)c1ccc(S(=O)(=O)N[C@H](Cc2ccccc2)C(=O)O)cc1 | · | · | 6% | · | · | ·
CCSc1nc2c([nH]c3ccccc32)c(=O)n1CC | -11% | 1% | 1% | · | 3% | -19%
CC(=O)c1ccc(N2CCN(C(=S)Nc3cccc(F)c3)CC2)cc1 | 1% | 20% | 5% | -13% | ? | 15µM*
O=C(N/N=C/c1ccc(N2CCCCC2)o1)C(O)(c1ccccc1)c1ccccc1 | -15% | · | 11% | · | · | ·
C=CCc1cccc(/C=C/c2cc(=O)c3ccccc3[nH]2)c1O | -3% | -3% | 3% | -7% | 7.3µM* | 7.3µM*
COc1ccc(C(=O)Nc2cccc(/C=C(\CCC(=O)O)c3nc4ccccc4s3)c2)cc1 | -14% | ? | · | 11µM* | ? | ?
Fc1ccc2c(c1)Sc1ccc(Cl)cc1CC2N1CCN(CCC2OCCO2)CC1 (stereo not given) | · | 0% | · | -6% | ? | 18µM*
COc1ccc(NC(=O)N2CCCc3ccccc32)c(OC)c1 | -28% | 2% | 4%[56.1 µM] | -6% | -27% | 7%
C1CCCC1 | · | · | 8% | · | · | ·
C#CCN(C[C@H]1[C@H](OC(=O)Nc2c(C)noc2C)[C@H](OC(=O)Nc2c(C)noc2C)C[C@@H](C(=O)OC)[C@H]1C(=O)OC)S(=O)(=O)c1ccc(C)cc1 | · | · | · | ? | 21µM* | 15µM*
C[C@@H]1CN([C@@H](C)CO)S(=O)(=O)c2ccc(Br)cc2O[C@H]1CN(C)C(=O)c1ccc2c(c1)OCO2 | · | · | · | -8% | 23µM* | 23µM*
CCOC(=O)C1CCCN(C(=O)c2ccc3c(c2)sc2nc(-c4ccc(C)cc4C)cn23)C1 (stereo not given) | -14% | 2% | -3% | · | 16µM* | 18µM*
C/C(=N\NC(=O)c1nn(C)c(C)c1Br)c1ccc(NC(=O)c2ccoc2C)cc1 | -5% | -24% | 5% | 3% | -18% | -26%
O=C(Nc1ccc(Cl)cc1)C1CCN(c2nc3ccccc3nc2C(F)(F)F)CC1 | -7% | -5% | 3% | · | ? | -29%
O=c1nc(N/N=C/c2c[nH]c3ccccc23)cn[nH]1 | -7% | 4% | 8% | -5% | 0% | ?
COCC(=O)Oc1c(Sc2ccc(C)cc2)c(C)nn1C(C)(C)C | -9% | ? | 3% | · | -21% | -24%
CCn1c(CNC(=O)c2ccc(OC)cc2)nnc1SCC(=O)Nc1cc(C)ccc1C | 1% | 2% | -2% | · | -18% | -15%
CC(C)Cn1c(CN2CCN(c3cccc(Cl)c3)CC2)nc2c1c(=O)[nH]c(=O)n2C | 3% | -10% | 9% | · | 18µM* | 21µM*
O=c1c2ccccc2nc(/C=C/c2cc(Br)ccc2O)n1CCO | · | -9% | · | 8% | ? | 15µM*
COC(C(=O)N/N=C(\C)c1ccc(O)cc1)c1ccccc1 (stereo not given) | -5% | -1% | · | -4% | -12% | -15%
CCN(CC)CCCNC(=O)c1ccc2c(c1)sc1nc(-c3ccc(C)cc3)cn12 | -9% | -5% | 4% | · | 2.3µM* | 2.3µM*
C#CCOCCOCCOCCNc1nc(N2CCN(C(=O)[C@H](CCCCN)n3cc([C@@H](N)C(C)CC)nn3)CC2)nc(N2CCN(C(=O)[C@H](CCCCN)n3cc([C@@H](N)CC(C)C)nn3)CC2)n1 (stereo not given in full) | 0% | 9% | 3% | -3% | -26% | 7%
CN(C)CCN1CCN(C2CN(Cc3cn(Cc4ccc(Cl)cc4)nn3)S(=O)(=O)C2)CC1 (stereo not given) | · | · | · | -8% | -5% | -2%
CC(=NNC(=S)N1CCN(c2ccccn2)CC1)c1ccccn1 | · | ? | · | ? | 18µM* | 16µM*
Cc1oc2ncnc(N3CCCCC3)c2c1C(=O)Nc1cccc(Cl)c1C | 19% | 2% | 1% | · | 16µM* | 15µM*
SMILES | KAT2A inh | VDR inh | TDP1 block | PLK1 PBD block | TDP1 cell CPT | TDP1 cell noCPT
CC(C)[C@H](NC(=O)[C@@H]1Cc2ccccc2CN1C(=O)OC(C)(C)C)C(=O)NCc1ccco1 | -5% | 9% | 5% | -2% | -4% | ?
Cc1ccc(-n2ncc3c(=O)[nH]c(SCC(=O)N4CCN(c5ccccc5)CC4)nc32)cc1 | -5% | -14% | -4%[56.1 µM] | -10% | ? | ?
Cc1ccc(-c2noc(CCC(=O)Nc3ccc4c(c3)OCO4)n2)cc1 | -7% | 5% | 8% | ? | ? | ?
NC(=O)C1CCN(C(=S)NCCc2ccccc2)CC1 | -8% | 4% | -7% | -10% | 5% | -1%
CC1NC(=O)NC1CCCCC(=O)O (stereo not given) | -8% | 2% | 4% | 11µM* | ? | ?
O=C(O)C1CCC(CNS(=O)(=O)c2ccccc2)CC1 (stereo not given) | -8% | -7% | · | -5% | -5% | -8%
CCN1C(=O)[C@@H]2[C@@H](c3ccc(-c4ccc(OC)cc4)cc3)N3CCC[C@@]3(C(=O)OC)[C@@H]2C1=O | -1% | -3% | 3% | 3% | ? | 21µM*
O=C(CC1SC(=Nc2ccccc2)N(CCc2ccccn2)C1=O)Nc1ccc(F)cc1 (stereo not given) | -3% | -2% | 5% | -4% | ? | ?
O=C(Cc1n[nH]c(=O)[nH]c1=O)N/N=C/CCc1ccccc1 | -12% | -10% | 4% | -8% | 12% | -8%
CC(=O)N(CCc1ccccc1)c1ccc2c(c1)C1CC2CCN1C(=O)OCc1ccccc1 (stereo not given) | · | · | · | -1% | 8.2µM* | 6.5µM*
CC(C)Oc1ccc(F)cc1-c1cc(C(=O)Nc2ccc(C(C)(C)C)cc2)[nH]n1 | · | · | · | -4% | 6.5µM* | 3.3µM*
Cc1ccc(NCC(=O)N/N=C/c2cccc(Br)c2)cc1 | -10% | -15% | 1% | 3% | -25% | -26%
O=C(Nc1ccc(Cl)cc1)c1cc(S(=O)(=O)N2CCCc3ccccc32)ccc1F | 0% | 7% | 0% | · | 16µM* | 15µM*
COCCNC(=O)C(=O)Nc1ccc2c(c1)N(S(=O)(=O)c1cccs1)CCC2 | 1% | 0% | 0% | -4% | 1.8µM* | 1.5µM*
COc1ccc(CNC(=O)c2cccc(-n3cnc4cccnc43)c2C)cc1 | -5% | -6% | 0% | · | -29% | -16%
